# Measurements: ChEMBL document CHEMBL5308504, “Tm Shift (DSF) assay results for EUbOPEN Chemogenomics Library” (2023)
# Where “and” joins values, the source holds several entries; their conditions need not be identical. Identical values can stand only once.
# Experiments:
# Details in all cases: Compound concentration 20.0 uM, Protein concentration 2.0 uM, Result type QC Liability
# [1] = biological target: Tyrosine-protein kinase ABL1 (Homo sapiens) (UniProt P00519)
# [2] = biological target: Cyclin-dependent kinase 2 (Homo sapiens) (UniProt P24941)
# [3] = biological target: Casein kinase I isoform delta (Homo sapiens) (UniProt P48730)
# [4] = biological target: Glycogen synthase kinase-3 beta (Homo sapiens) (UniProt P49841)
# [5] = biological target: Mitogen-activated protein kinase 1 (Homo sapiens) (UniProt P28482)
# [6] = biological target: T1, Aurora kinase A (Homo sapiens) (UniProt O14965)
# T1 sequence (whole entry): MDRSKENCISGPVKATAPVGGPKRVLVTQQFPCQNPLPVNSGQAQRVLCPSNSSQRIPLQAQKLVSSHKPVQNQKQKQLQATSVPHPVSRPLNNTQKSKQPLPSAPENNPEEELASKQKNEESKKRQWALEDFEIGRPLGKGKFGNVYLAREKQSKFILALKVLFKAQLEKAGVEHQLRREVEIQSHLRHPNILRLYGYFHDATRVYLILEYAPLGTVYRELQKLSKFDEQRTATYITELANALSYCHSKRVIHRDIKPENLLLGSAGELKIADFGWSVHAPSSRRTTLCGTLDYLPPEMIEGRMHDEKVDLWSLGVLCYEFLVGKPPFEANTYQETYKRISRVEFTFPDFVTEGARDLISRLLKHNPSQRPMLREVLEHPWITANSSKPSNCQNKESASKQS
# Sequence of Mitogen-activated protein kinase 1 (Homo sapiens) (P28482 whole entry): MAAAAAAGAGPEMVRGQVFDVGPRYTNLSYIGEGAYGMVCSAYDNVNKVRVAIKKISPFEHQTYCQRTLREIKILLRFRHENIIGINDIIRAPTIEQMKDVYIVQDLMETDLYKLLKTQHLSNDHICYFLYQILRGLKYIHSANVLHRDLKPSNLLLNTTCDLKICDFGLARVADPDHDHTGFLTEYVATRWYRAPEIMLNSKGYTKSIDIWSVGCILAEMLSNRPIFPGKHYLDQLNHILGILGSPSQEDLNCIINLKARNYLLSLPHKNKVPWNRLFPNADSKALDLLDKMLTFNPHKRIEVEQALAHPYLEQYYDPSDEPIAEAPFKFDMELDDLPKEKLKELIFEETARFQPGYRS
# Sequence of Casein kinase I isoform delta (Homo sapiens) (P48730 whole entry, looked up, canonical isoform): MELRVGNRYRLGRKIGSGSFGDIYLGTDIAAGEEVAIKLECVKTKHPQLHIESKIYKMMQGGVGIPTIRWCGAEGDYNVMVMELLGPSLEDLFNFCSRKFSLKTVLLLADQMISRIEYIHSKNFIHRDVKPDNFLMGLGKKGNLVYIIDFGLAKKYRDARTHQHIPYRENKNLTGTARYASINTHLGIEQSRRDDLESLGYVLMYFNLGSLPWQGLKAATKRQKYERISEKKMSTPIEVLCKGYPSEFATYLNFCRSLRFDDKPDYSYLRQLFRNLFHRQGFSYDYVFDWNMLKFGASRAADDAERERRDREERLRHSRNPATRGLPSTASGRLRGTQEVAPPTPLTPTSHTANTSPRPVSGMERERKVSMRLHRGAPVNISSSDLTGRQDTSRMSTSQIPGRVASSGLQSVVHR
# Sequence of Tyrosine-protein kinase ABL1 (Homo sapiens) (P00519 whole entry): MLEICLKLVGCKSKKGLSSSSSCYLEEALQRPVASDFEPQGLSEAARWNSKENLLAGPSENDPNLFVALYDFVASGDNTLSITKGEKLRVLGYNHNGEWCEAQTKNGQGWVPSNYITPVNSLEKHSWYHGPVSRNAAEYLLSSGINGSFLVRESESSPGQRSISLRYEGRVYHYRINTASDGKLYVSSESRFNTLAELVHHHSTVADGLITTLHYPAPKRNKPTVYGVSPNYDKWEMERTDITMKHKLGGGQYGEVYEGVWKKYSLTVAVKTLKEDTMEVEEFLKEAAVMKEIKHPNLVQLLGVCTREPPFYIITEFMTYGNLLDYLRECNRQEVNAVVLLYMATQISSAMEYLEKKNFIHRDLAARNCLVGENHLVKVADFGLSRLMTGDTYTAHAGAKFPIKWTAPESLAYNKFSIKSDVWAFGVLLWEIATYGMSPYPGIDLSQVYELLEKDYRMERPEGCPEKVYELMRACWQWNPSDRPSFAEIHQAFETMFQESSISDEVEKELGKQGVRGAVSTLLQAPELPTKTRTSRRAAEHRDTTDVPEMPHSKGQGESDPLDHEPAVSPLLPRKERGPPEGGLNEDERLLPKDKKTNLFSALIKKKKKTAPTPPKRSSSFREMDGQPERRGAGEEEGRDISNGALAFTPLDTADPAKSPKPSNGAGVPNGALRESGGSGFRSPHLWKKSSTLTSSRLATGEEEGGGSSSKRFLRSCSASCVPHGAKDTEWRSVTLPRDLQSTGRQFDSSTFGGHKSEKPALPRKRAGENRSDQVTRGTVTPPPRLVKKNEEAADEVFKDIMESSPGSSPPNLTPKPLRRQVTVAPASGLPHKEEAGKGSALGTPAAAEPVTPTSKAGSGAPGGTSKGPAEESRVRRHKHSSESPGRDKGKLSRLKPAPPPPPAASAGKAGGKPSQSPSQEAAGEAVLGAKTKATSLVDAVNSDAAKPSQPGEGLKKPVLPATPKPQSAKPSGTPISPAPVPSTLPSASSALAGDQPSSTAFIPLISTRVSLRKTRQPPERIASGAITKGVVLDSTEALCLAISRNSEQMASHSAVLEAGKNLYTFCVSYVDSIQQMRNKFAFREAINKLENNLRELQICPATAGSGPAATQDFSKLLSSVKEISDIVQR
# Sequence of Glycogen synthase kinase-3 beta (Homo sapiens) (P49841 whole entry, looked up): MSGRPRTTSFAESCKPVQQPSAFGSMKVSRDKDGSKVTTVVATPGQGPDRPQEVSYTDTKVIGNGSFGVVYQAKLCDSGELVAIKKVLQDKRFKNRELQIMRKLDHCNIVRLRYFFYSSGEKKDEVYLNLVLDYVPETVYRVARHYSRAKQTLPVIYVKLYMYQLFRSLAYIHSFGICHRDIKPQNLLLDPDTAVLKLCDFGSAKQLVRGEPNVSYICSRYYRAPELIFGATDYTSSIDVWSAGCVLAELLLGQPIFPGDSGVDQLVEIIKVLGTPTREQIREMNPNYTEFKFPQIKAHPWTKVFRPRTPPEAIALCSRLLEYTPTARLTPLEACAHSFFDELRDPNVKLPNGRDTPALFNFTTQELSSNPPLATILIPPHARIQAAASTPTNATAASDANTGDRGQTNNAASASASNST
SMILES,ΔTm [1],ΔTm [2],ΔTm [3],ΔTm [4],ΔTm [5],ΔTm [6]
CO[C@H]1CC[C@H](N(c2cc(F)c(Oc3ncc(Cn4nccn4)cc3C(F)(F)F)cc2C(=O)O)C(=O)[C@H]2CC[C@H](C)CC2)CC1,-0.55 °C,-0.98 °C,-0.04 °C,-1.43 °C,0.48 °C,-0.75 °C
N[C@@H]1CCCC[C@H]1Oc1ccc2ncc(-c3cc4ccccc4o3)n2n1,0.63 °C,1.2 °C,1.01 °C,4.43 °C,0.17 °C,1.07 °C
Nc1ncnc2c1c(I)cn2[C@@H]1O[C@H](CO)[C@@H](O)[C@H]1O,2.09 °C,6.73 °C,5.26 °C,2.65 °C,1.65 °C,2.13 °C
COc1cc(-c2cc3ncccc3c(O[C@@H](C)[C@H]3CNC(=O)C3)n2)cc(OC)c1OC,0.48 °C,0.19 °C,1.43 °C,-0.57 °C,0.06 °C,2.08 °C
CCc1ncnc(N2CCN(C(C)=O)CC2)c1C#Cc1ccc(N)nc1,0.27 °C,0.16 °C,1.03 °C,-0.12 °C,0.42 °C,-0.14 °C
COc1cc2ncnc(Nc3ccc4c(cnn4Cc4ccccc4)c3)c2cc1OC,-2.25 °C,-2.73 °C,0.02 °C,-2.74 °C,-0.38 °C,0.63 °C
Cn1nc(-c2ccc(C(N)=O)cc2)c2ccccc2c1=O,0.66 °C,0.13 °C,0.57 °C,-0.19 °C,0.56 °C,0.43 °C
C[C@@H](COCCC(=O)N1CCN(c2ncc(C(F)(F)F)cn2)CC1)Nc1cn[nH]c(=O)c1C(F)(F)F,0.32 °C,0.9 °C,-0.05 °C,-0.82 °C,0.42 °C,-0.45 °C
COc1cc2c(NC3CCN(C(C)C)CC3)nc(C3CCCCC3)nc2cc1OCCCN1CCCC1,0.15 °C,0.9 °C,0.11 °C,-0.55 °C,0.32 °C,0.5 °C
CCCNc1ccc2ncc(-c3ccncc3)n2n1,5.22 °C,4.76 °C,5.6 °C,4.07 °C,1.16 °C,6.52 °C
NCc1ccc(OCCCc2sc(-c3ccc4c(c3)/C(=N/Nc3nc5ccccc5s3)CCC4)nc2C(=O)O)cc1,0.43 °C,0.49 °C,-0.37 °C,-0.12 °C,-0.02 °C,1.25 °C
C=CC(=O)Nc1cccc(C(=O)Nc2ccc(Nc3cc(-c4c(-c5ccc(F)cc5)nc(SC)n4C)ccn3)cc2)c1,2.33 °C,-0.01 °C,3.17 °C,-0.32 °C,0.35 °C,1.08 °C
CCOc1ccc(S(=O)(=O)Nc2ccc(Cl)cc2C#Cc2cnc(C(=O)O)cc2OC)c2ncccc12,-0.94 °C,-1.65 °C,-1.46 °C,-1.14 °C,-0.06 °C,-2.25 °C
CN(C(=O)c1cnn2cccnc12)c1cc2c(cc1N1CCOCC1)C(=O)N(C[C@@H](F)C(C)(C)O)C2,0.37 °C,-0.41 °C,-0.06 °C,-0.42 °C,0.49 °C,-0.66 °C
NC(=O)C1CCCc2c1[nH]c1ccc(Cl)cc21 (stereo not given),0.05 °C,0.79 °C,0.23 °C,-0.8 °C,0.44 °C,0.7 °C
COc1cc(Cl)c(C(=O)N[C@@H](CN[C@H]2CC[C@@H](N)CC2)Cc2ccc(C#N)cc2)cc1-c1ccc(CN[C@H](C)c2ccc(C)cc2)o1,0.33 °C,0.42 °C,-0.07 °C,-0.81 °C,0.33 °C,0.07 °C
CS(C)(=O)=Nc1ccc(-c2ccc(-c3nc4[nH]c(O[C@@H]5CO[C@H]6[C@@H]5OC[C@H]6O)nc4cc3Cl)cc2)cc1,1.8 °C,0.06 °C,0.3 °C,-0.22 °C,0.83 °C,0.34 °C
CN(C)C(=O)c1sc2nc(N3CCC(S(C)(=O)=O)CC3)cc(C(F)(F)F)c2c1N,-0.62 °C and 1 °C,0.58 °C and 0.19 °C,0.2 °C and 0.17 °C,-0.24 °C and -0.54 °C,-0.76 °C and 0.56 °C,-0.67 °C and 0 °C
Cc1cn([C@H](C)CC#N)c(=O)c2cc(Cn3nc(C(F)F)cc3Cl)nn12,0.14 °C,-0.62 °C,-0.16 °C,-0.46 °C,0.16 °C,-1.16 °C
CNS(=O)(=O)c1ccc(N(C)C)c(Nc2ncnc3cc(OC)c(OC)cc23)c1,3.42 °C,-0.02 °C,0.23 °C,-0.61 °C,0.24 °C,-1.08 °C
CC1CCN(C(=O)[C@H](CCn2cccc2C#N)NS(=O)(=O)c2cccc3[nH]ccc23)CC1,0.43 °C,0.31 °C,0.54 °C,0.64 °C,0.72 °C,-0.11 °C
Cc1cc(=O)n(C)c2cc(N3C(=O)CC[C@H](NS(=O)(=O)CC(C)C)[C@H]3c3ccc(Cl)cc3)ccc12,0.08 °C,0.6 °C,-0.11 °C,-0.55 °C,0.38 °C,0.15 °C
COCc1nc2cnc3cc(-c4c(C)noc4C)c(OC[C@H]4CCNC4)cc3c2n1[C@H](C)c1ccccc1,0.08 °C,0.87 °C,0.07 °C,-0.83 °C,0.35 °C,-0.39 °C
N=C(N)NCCC[C@H](NC(=O)CC1(CC(=O)N2CCN(C3c4ccccc4NC(=O)c4ccccc43)CC2)CCCC1)C(=O)NCCn1c(=O)n(-c2ccccc2)n(-c2ccccc2)c1=O (stereo not given in full),-2.29 °C,-1.3 °C,-0.34 °C,-1.99 °C,-0.45 °C,-0.47 °C
CP(C)(=O)c1ccc(CNC(=O)C2CCN(S(=O)(=O)c3cc(Cl)cc(Cl)c3)CC2)cc1,0.74 °C,0.5 °C,0.35 °C,-0.16 °C,0.45 °C,-0.19 °C

SMILES,ΔTm [1],ΔTm [2],ΔTm [3],ΔTm [4],ΔTm [5],ΔTm [6]
c1ccc(C2CCN(c3cnc4c(N5CCOCC5)nccn34)CC2)cc1,0.01 °C,0.19 °C,0.18 °C,-0.6 °C,0.57 °C,-0.14 °C
O=C(O)/C=C/c1ccc(Cn2ccnc2)cc1,0.1 °C,0.39 °C,0.22 °C,0.69 °C,0.29 °C,0.06 °C
CC(C=CC1=C(C)CCCC1(C)C)=CC=CC(C)=CC(=O)O,0.39 °C,0.25 °C,0.93 °C,-0.56 °C,0.1 °C,-3.01 °C
CNC(=O)c1ccc2c(c1)ncn2-c1ccc(CC(=O)OC(C)(C)C)cc1,4.4 °C,0.07 °C,-0.01 °C,-0.5 °C,0.2 °C,0.99 °C
C/C=C1\C(=O)CC2C3CCC4=CC(=O)CC[C@]4(C)C3CC[C@]12C (stereo not given in full),0.07 °C,-0.3 °C,0.63 °C,-1.05 °C,0.47 °C,-1.78 °C
Cn1nccc1-c1ccc(Sc2cccc(C3(C(N)=O)CCOCC3)c2)cc1,-0.11 °C,0.88 °C,-0.02 °C,-1.17 °C,0.22 °C,0.6 °C
O=C(CCSCc1ccco1)NNC(=O)N1Cc2ccccc2Oc2ccc(Cl)cc21,0.44 °C,0.06 °C,-8.4 °C,-9.34 °C,0.1 °C,1.12 °C
Cc1c(N2CCCC2)nc2ccc(Br)cc2c1C(=O)NC[C@H](CCC(=O)O)c1ccccc1Cl,-0.28 °C and -0.08 °C,-0.21 °C and 0.71 °C,-0.02 °C and 0.51 °C,-0.57 °C and -1.1 °C,-0.65 °C and 0.37 °C,-0.24 °C and -0.2 °C
Cc1ncsc1-c1ccc(CNC(=O)[C@@H]2C[C@@H](O)CN2C(=O)[C@@H](NC(=O)CCCCNC(=O)c2ccc(-c3ccc(N4CCN(C)CC4)c(NC(=O)c4c[nH]c(=O)cc4C(F)(F)F)c3)cc2)C(C)(C)C)cc1,-3.44 °C,1.06 °C,0.88 °C,-0.58 °C,-2.62 °C,0.62 °C
CCCCC/C=C/C=C1/C(=O)C=C[C@@H]1C/C=C\CCCC(=O)O,-2.05 °C,-0.61 °C,-0.75 °C,-0.25 °C,-0.53 °C,-1.52 °C
O=C(Nc1ccc(C(O)(C(F)(F)F)C(F)(F)F)cc1)c1ccc(C(F)(F)F)cc1,0.76 °C,1.61 °C,1.47 °C,-0.34 °C,0.19 °C,0 °C
O=c1cc(C2CCNCC2)n2nc3cccc(Cl)c3c2[nH]1,0.46 °C,-0.11 °C,0.7 °C,0.46 °C,0 °C,-0.12 °C
C[C@@H]1CC(=O)N(C2CC2)N=C1c1ccc(NC(=O)N2Cc3ccncc3C2)cc1,0.36 °C,0.35 °C,0.2 °C,-0.86 °C,0.29 °C,0.22 °C
CC1(C)Cc2nc(C3CCCC3)c([C@@H](F)c3ccc(C(F)(F)F)cc3)c(C3CCCCC3)c2[C@@H](O)C1,0 °C,1.04 °C,0.11 °C,0 °C,0.06 °C,-0.24 °C
CC(C)(C)NC(=O)c1cncn1C1CCN(c2ccc(-c3nnc(C(F)(F)F)o3)cn2)CC1,1.4 °C,0.97 °C,0.21 °C,-0.09 °C,0.18 °C,0.23 °C
Cn1c(C2(NC(=O)c3ccc4c(C5CCCC5)c(-c5ncc(Br)cn5)n(C)c4c3)CCC2)nc2ccc(/C=C/C(=O)O)cc21,-0.54 °C and 0.85 °C,-2.05 °C and -1.62 °C,-3.08 °C and -1.06 °C,-3.92 °C and -2.25 °C,-2.08 °C and -0.58 °C,-1.12 °C and -3.19 °C
CNC(=O)c1nnc(NC(=O)C2CC2)cc1Nc1cccc(-c2ncn(C)n2)c1OC,3.38 °C,0.57 °C,0.11 °C,5.87 °C,0.36 °C,0.41 °C
Cc1cc(Cn2c(N3CC4(CNC4)C3)nc3c(N4CCN(C)CC4)cc(Cl)cc32)cc(C)c1F,0.24 °C,0.83 °C,0.19 °C,0.34 °C,0.58 °C,0.07 °C
Cc1nn(-c2ccccc2)c(Nc2ccccc2C(=O)O)c1-c1cc2nccnc2c(F)c1F,-0.68 °C,0.56 °C,0.22 °C,1 °C,0.47 °C,0.69 °C
N#Cc1cccc(-c2c[nH]c3ncnc(N4CCOCC4)c23)c1,1.39 °C,1.88 °C,0.56 °C,4.32 °C,0.64 °C,4.35 °C
O=c1[nH]c(CS[C@H]2CC[C@H](O)CC2)nc2cc(OCC3CC3)cc(F)c12,0.13 °C,0.95 °C,0.35 °C,0.78 °C,0.46 °C,-0.03 °C
CNc1nc(-c2ccc3c(N)n[nH]c3c2)cc(N2C[C@@H](C(=O)NC3CCCCC3)CC[C@H]2C)n1,0.49 °C,-0.54 °C,0.18 °C,0.25 °C,0.38 °C,2.89 °C
COc1cc2nc(C)nc(N[C@H](C)c3cc(N)cc(C(F)(F)F)c3)c2cc1O[C@H]1CCOC1,-0.37 °C,0.99 °C,0.27 °C,0.96 °C,0.04 °C,0.75 °C
CN(C)[C@H]1CCc2nc(NC(=O)c3cccc(Cn4cc(-c5ccc(C#N)cc5)cn4)c3)sc2C1,0.14 °C,0.68 °C,0.36 °C,0.72 °C,0.35 °C,0.61 °C
c1ccc2c(c1)SCc1c-2[nH]c2ccccc12,-6.18 °C,-4.12 °C,-0.03 °C,1.83 °C,0.46 °C,-4.16 °C
